From PubChem BioAssay AID1159580 (chemical genetic matrix, 2015)
Hit rate of the full screen: of about 5,500 compounds, about 2,000 (36%) were called active. Another 18% or so got no clear call; they are omitted. Rule as the data show it: active = normalized growth mostly below about 0.91 (no sharp cut-off); inconclusive = no clear call, values can overlap the other calls; inactive = mostly above about 0.92. The list shows a part of the results.

Test: chemical genetic growth profiling, strain panel (AID 1159580);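 also: tested at 20 µM; growth read once vehicle control cultures reached saturation at 30 °C; 1 = growth at the plate median or of vehicle wells; lower values mean less growth of the strain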
Conditions: S. cerevisiae deletion strains, growth OD
[1] = locus YDL101C, strain DUN1, active compounds read low
[2] = locus YHR030C, strain SLT2, active compounds read low

Measured: normalized growth

CC(C)c1ccc(NC(=S)NC(=O)c2ccccc2)cc1
active: [2] 0.797
inactive: locus YAR019C, strain CDC15, active compounds read low 0.964 | locus YBL105C, strain PKC1, active compounds read low 0.952 | locus YBR135W, strain CKS1, active compounds read low 0.957 | locus YBR136W, strain MEC1, active compounds read low 0.963 | locus YBR160W, strain CDC28, active compounds read low 0.961 | locus YDL017W, strain CDC7, active compounds read low 0.96 | locus YDL028C, strain MPS1, active compounds read low 0.953 | [1] 0.96 | locus YDL108W, strain KIN28, active compounds read low 0.971 | locus YDL132W, strain cdc53, active compounds read low 0.953 | locus YDL214C, strain PRR2, active compounds read low 0.939 | locus YDR052C, strain DBF4, active compounds read low 0.962 | locus YDR054C, strain cdc34, active compounds read low 0.94 | locus YDR226W, strain ADK1, active compounds read low 0.955 | locus YDR477W, strain SNF1, active compounds read low 0.923 | locus YER123W, strain YCK3, active compounds read low 0.959 | locus YER133W, strain GLC7, active compounds read low 0.938 | locus YFL009W, strain cdc4, active compounds read low 0.952 | locus YFL029C, strain CAK1, active compounds read low 0.953 | locus YFR003C, strain YPI1, active compounds read low 0.961 | locus YFR019W, strain FAB1, active compounds read low 0.999 | locus YFR028C, strain CDC14, active compounds read low 0.958 | locus YGR040W, strain KSS1, active compounds read low 0.918 | locus YGR052W, strain FMP48, active compounds read low 1.03 | locus YGR092W, strain DBF2, active compounds read low 0.851 | locus YHR079C, strain IRE1, active compounds read low 0.882 | locus YHR082C, strain KSP1, active compounds read low 0.974 | locus YHR205W, strain SCH9, active compounds read low 0.904 | locus YIL147C, strain SLN1, active compounds read low 0.963 | locus YJL095W, strain BCK1, active compounds read low 0.883 | locus YJL128C, strain PBS2, active compounds read low 0.94 | locus YJL157C, strain FAR1, active compounds read low 0.923 | locus YJR016C, strain ILV3, active compounds read low 0.958 | locus YJR066W, strain TOR1 (second series), active compounds read low 0.906 | locus YJR066W, strain TOR1, active compounds read low 0.891 | locus YKL048C, strain ELM1, active compounds read low 0.968 | locus YKL067W, strain YNK1, active compounds read low 0.953 | locus YKL101W, strain HSL1, active compounds read low 0.957 | locus YKL193C, strain SDS22, active compounds read low 0.954 | locus YKL203C, strain TOR2, active compounds read low 0.96 | locus YLR113W, strain HOG1, active compounds read low 0.919 | locus YLR133W, strain CKI1, active compounds read low 0.941 | locus YLR403W, strain SFP1, active compounds read low 0.879 | locus YML070W, strain DAK1, active compounds read low 0.97 | locus YMR001C, strain CDC5, active compounds read low 0.951 | locus YMR205C, strain PFK2 (second series), active compounds read low 0.956 | locus YMR277W, strain FCP1, active compounds read low 0.962 | locus YNL006W, strain LST8, active compounds read low 0.966 | locus YNL020C, strain ARK1, active compounds read low 0.926 | locus YNL161W, strain CBK1, active compounds read low 0.959 | locus YNL183C, strain NPR1, active compounds read low 0.957 | locus YNL207W, strain RIO2, active compounds read low 0.953 | locus YNL222W, strain SSU72, active compounds read low 0.959 | locus YNL307C, strain MCK1 (second series), active compounds read low 0.91 | locus YOL078W, strain AVO1, active compounds read low 0.956 | locus YOL136C, strain PFK27, active compounds read low 0.959 | locus YOR061W, strain CKA2, active compounds read low 0.904 | locus YOR119C, strain RIO1, active compounds read low 0.921 | locus YOR231W, strain MKK1, active compounds read low 0.911 | locus YOR329C, strain SCD5, active compounds read low 0.956 | locus YPL031C, strain PHO85, active compounds read low 0.898 | locus YPL153C, strain RAD53, active compounds read low 0.921 | locus YPL204W, strain HRR25, active compounds read low 0.933 | locus YPL209C, strain IPL1, active compounds read low 0.954 | locus YPL256C, strain CLN2, active compounds read low 0.92 | locus YPR025C, strain CCL1, active compounds read low 0.955 | locus YPR106W, strain ISR1, active compounds read low 0.958 | locus YPR111W, strain DBF20, active compounds read low 0.964 | strain NNK1, active compounds read low 0.967 | strain TSCII, active compounds read low 0.947

CC(C)c1ccc(NC(=S)NC(=O)c2ccc(C(F)(F)F)cc2)cc1
inactive: locus YAL013W, strain DEP1, active compounds read low 1 | locus YBR229C, strain ROT2, active compounds read low 1.02 | locus YCL061C, strain MRC1, active compounds read low 1.01 | [1] 1.01 | locus YDR150W, strain NUM1, active compounds read low 1 | locus YEL061C, strain CIN8, active compounds read low 1.02 | locus YGR078C, strain PAC10, active compounds read low 1.02 | locus YGR229C, strain SMI1, active compounds read low 1.02 | [2] 1.1 | locus YHR087W, strain rtc3, active compounds read low 1.02 | locus YJR043C, strain POL32, active compounds read low 1.01 | locus YJR075W, strain HOC1, active compounds read low 1 | locus YKL190W, strain CNB1, active compounds read low 1.02 | locus YLR039C, strain RIC1, active compounds read low 1.09 | locus YLR058C, strain SHM2 (second series), active compounds read low 1.02 | locus YLR262C, strain YPT6, active compounds read low 1.07 | locus YML094W, strain GIM5, active compounds read low 1.02 | locus YMR219W, strain ESC1, active compounds read low 1.01 | locus YMR263W, strain SAP30, active compounds read low 1 | locus YMR307W, strain GAS1, active compounds read low 1.3 | locus YNL128W, strain TEP1, active compounds read low 1.02 | locus YNL153C, strain GIM3, active compounds read low 0.989 | locus YNL298W, strain CLA4 (second series), active compounds read low 1.06 | locus YNL322C, strain KRE1, active compounds read low 1.01 | locus YNR030W, strain Alg12, active compounds read low 1.01 | locus YPL055C, strain LGE1, active compounds read low 0.997 | locus YPL241C, strain CIN2, active compounds read low 1.13 | locus YPR135W, strain CTF4, active compounds read low 1.09
active: locus YLR085C, strain ARP6, active compounds read low 1.23 [resistant]
